Assay results: PubChem BioAssay AID1159580 (chemical genetic matrix, 2015)
Hit rate of the full screen: of about 5,500 compounds, about 2,000 (36%) were called active. Another 18% or so got no clear call; they are omitted. Cut-off read from the data, not from the text of the source: active = normalized growth mostly below about 0.91 (no sharp cut-off); inconclusive = no clear call, values can overlap the other calls; inactive = mostly above about 0.92. The list shows a part of the results.

Assay: chemical genetic growth profiling, strain panel (AID 1159580);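 note: tested at 20 µM; growth read once vehicle control cultures reached saturation at 30 °C; 1 = growth at the plate median or of vehicle wells; lower values mean less growth of the strain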
Details: S. cerevisiae deletion strains, growth OD

Measured: normalized growth

COCCCCC(=NOCCN)c1ccc(C(F)(F)F)cc1
inactive: locus YAL040C, strain CLN3, hits give low values 0.994 | locus YCL061C, strain MRC1 (second series), hits give low values 0.997 | locus YDR363W, strain ESC2, hits give low values 0.975 | locus YER002W, strain NOP16, hits give low values 1 | locus YJR075W, strain HOC1, hits give low values 0.992 | locus YNL153C, strain GIM3, hits give low values 1.02 | locus YNL175C, strain NOP13, hits give low values 1.01 | locus YNL197C, strain WHI3, hits give low values 1 | locus YNL224C, strain SQS1, hits give low values 1.02 | locus YNL322C, strain KRE1, hits give low values 0.988 | locus YOR083W, strain WHI5 (second series), hits give low values 0.993
